For nine sequences, binding signal results are on record in paper PMC7862700, “An all-to-all approach to the identification of sequence-specific readers for epigenetic DNA modifications on cytosine”.

Assay in all cases: DAPPL (digital affinity profiling via proximity ligation, sequencing); 10 mM Tris-HCl pH 7.5, 50 mM NaCl, 1 mM DTT, 4% glycerol, room temperature, 30 min; GST-TFs on glutathione beads, 16-mer random dsDNA library, 0.1% formaldehyde crosslink after washing; high values mean tight binding
What all share (details): protein: recombinant; tags: N-terminal GST; dsDNA, one strand shown

The target in assay [1] is T1, ERF (Homo sapiens, UniProt P50548 1-548).
T1 sequence: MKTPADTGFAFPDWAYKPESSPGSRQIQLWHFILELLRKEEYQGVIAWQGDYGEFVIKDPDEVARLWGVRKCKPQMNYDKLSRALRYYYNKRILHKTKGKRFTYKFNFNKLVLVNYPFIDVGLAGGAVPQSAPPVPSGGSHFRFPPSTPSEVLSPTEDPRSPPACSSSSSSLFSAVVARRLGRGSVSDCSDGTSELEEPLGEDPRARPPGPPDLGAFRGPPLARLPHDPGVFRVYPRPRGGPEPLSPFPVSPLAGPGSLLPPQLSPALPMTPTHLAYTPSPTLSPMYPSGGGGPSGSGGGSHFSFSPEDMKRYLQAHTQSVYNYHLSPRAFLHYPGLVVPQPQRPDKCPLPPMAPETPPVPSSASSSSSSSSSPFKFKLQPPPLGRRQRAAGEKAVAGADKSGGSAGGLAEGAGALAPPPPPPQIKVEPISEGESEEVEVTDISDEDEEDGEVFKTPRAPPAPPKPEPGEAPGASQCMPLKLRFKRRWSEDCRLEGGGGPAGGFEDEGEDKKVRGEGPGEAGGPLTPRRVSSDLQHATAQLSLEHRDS
The method, boiled down:
(§1)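 Each value of binding signal is a hexamer's read frequency for a factor divided by the same hexamer's frequency in the tag-only sample. Barcoded, bead-captured GST fusions of human transcription factors made in yeast were pooled with that sample and incubated with 200 nmole of a random double-stranded 16-mer DNA library in Tris/NaCl/DTT/glycerol buffer at room temperature for 30 min. Washing, 0.1% formaldehyde crosslinking, proximity ligation, PCR and Illumina NextSeq500 sequencing followed.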

Assay [2] deals with T2, ETV3L (Homo sapiens, UniProt Q6ZN32 1-361).
T2 sequence: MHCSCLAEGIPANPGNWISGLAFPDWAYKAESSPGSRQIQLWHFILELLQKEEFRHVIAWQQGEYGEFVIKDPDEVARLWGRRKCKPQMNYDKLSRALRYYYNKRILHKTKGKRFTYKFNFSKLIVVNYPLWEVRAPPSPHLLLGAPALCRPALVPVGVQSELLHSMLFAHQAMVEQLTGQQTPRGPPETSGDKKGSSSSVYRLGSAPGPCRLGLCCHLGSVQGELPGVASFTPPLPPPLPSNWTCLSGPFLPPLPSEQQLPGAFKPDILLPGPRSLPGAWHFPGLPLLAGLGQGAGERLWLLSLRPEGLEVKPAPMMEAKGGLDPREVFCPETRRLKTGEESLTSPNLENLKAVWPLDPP
The method, boiled down: as §1

Assay [3] has as its target T3, ETS2 (Homo sapiens, UniProt P15036 1-469).
T3 sequence: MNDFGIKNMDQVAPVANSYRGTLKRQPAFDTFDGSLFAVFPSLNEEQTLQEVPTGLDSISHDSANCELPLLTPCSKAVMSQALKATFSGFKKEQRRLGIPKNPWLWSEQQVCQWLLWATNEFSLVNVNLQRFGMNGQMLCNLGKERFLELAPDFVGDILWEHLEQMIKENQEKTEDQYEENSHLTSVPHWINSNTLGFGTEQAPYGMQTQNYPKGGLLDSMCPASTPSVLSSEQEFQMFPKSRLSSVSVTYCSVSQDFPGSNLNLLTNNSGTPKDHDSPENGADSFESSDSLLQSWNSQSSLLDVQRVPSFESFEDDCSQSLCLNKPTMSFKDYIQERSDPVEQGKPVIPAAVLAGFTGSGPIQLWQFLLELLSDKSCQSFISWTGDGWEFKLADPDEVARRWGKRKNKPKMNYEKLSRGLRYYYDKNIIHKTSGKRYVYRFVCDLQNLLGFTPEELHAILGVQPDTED
The method, boiled down:
as §1

The target of assay [4] is T4, SPDEF (Homo sapiens, UniProt O95238 1-335).
T4 sequence: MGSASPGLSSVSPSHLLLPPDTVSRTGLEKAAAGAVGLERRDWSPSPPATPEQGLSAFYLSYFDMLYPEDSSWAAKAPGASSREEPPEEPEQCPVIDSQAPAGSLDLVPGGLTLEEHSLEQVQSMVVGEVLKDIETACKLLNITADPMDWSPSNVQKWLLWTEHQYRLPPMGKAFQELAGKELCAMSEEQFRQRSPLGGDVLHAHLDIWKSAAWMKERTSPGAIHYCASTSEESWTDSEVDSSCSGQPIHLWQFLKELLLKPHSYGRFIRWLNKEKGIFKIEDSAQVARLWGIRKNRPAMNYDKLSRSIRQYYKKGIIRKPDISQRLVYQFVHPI
The method, boiled down: as §1

Assay [5] addresses T5, ETV7 (Homo sapiens, UniProt Q9Y603 1-341).
T5 sequence: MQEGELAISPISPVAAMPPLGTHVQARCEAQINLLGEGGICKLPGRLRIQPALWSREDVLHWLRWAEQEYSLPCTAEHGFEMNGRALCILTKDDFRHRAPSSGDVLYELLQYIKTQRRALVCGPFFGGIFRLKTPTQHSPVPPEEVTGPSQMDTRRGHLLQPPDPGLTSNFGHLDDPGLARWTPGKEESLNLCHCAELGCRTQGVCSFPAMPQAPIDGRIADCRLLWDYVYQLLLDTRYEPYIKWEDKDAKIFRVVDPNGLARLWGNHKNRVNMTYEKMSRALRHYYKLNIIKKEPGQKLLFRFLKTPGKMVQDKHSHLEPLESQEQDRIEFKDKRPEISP
The method, boiled down: as §1

For assay [6], the target named is T6, ELF5 (Homo sapiens, UniProt Q9UKW6-2 1-255).
T6 sequence: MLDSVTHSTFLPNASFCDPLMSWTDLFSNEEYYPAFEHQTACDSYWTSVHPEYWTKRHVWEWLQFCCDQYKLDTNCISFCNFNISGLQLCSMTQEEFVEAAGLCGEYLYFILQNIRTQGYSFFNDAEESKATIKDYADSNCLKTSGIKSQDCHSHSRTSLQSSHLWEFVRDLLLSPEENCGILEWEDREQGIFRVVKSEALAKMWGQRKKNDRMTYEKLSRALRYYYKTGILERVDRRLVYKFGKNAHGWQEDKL
The procedure, abridged: as §1

Assay [7] addresses T7, ETV3 (Homo sapiens, UniProt P41162-2 1-143).
T7 sequence: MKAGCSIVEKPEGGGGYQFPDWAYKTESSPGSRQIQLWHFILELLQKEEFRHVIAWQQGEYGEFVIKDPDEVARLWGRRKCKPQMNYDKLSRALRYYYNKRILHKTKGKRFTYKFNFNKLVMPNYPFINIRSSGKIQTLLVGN
The procedure, abridged:
as §1

For assay [8], the target named is ETV6 (Homo sapiens, UniProt P41212 1-452). The method, boiled down:
as §1

Chain of ETV6 (P41212 whole entry): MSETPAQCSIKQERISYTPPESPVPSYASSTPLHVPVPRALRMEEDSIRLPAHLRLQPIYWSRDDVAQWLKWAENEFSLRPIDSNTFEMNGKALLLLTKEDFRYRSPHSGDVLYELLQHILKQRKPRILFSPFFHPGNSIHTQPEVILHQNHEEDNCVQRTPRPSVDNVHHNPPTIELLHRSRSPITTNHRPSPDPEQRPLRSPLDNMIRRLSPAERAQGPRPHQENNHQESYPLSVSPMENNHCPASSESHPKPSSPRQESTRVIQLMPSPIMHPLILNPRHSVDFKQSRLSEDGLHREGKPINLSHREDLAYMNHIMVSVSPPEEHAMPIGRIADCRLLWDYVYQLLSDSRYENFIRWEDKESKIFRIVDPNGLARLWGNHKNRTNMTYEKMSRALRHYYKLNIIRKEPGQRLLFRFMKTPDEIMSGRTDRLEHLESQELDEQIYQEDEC

As for ATCACT, the binding signal in assay [1] is 1.16 fold enrichment (6-mer frequency, TF over GST control); in assay [2], 1.16 fold enrichment (6-mer frequency, TF over GST control); in assay [3], 1.22 fold enrichment (6-mer frequency, TF over GST control); in assay [4], 1.22 fold enrichment (6-mer frequency, TF over GST control); in assay [5] it was 1.26 fold enrichment (6-mer frequency, TF over GST control); in assay [6], 1.27 fold enrichment (6-mer frequency, TF over GST control). Moreover, the binding signal in assay [7] is 1.15 fold enrichment (6-mer frequency, TF over GST control); in assay [8], 1.28 fold enrichment (6-mer frequency, TF over GST control).
Take CGTCCC: the binding signal in assay [1] was 1.35 fold enrichment (6-mer frequency, TF over GST control); in assay [2] it was 1.3 fold enrichment (6-mer frequency, TF over GST control); in assay [3] it was 1.38 fold enrichment (6-mer frequency, TF over GST control); in assay [4] it was 1.35 fold enrichment (6-mer frequency, TF over GST control); in assay [5] it was 1.22 fold enrichment (6-mer frequency, TF over GST control); in assay [6] it was 1.31 fold enrichment (6-mer frequency, TF over GST control). Besides, the binding signal in assay [7] is 1.41 fold enrichment (6-mer frequency, TF over GST control); in assay [8], 1.32 fold enrichment (6-mer frequency, TF over GST control).
In the case of TAACTT, the binding signal was 1.32 fold enrichment (6-mer frequency, TF over GST control) in assay [1]; 1.47 fold enrichment (6-mer frequency, TF over GST control) in assay [2]; 1.38 fold enrichment (6-mer frequency, TF over GST control) in assay [3]; 1.28 fold enrichment (6-mer frequency, TF over GST control) in assay [4]; 1.25 fold enrichment (6-mer frequency, TF over GST control) in assay [5]; 1.44 fold enrichment (6-mer frequency, TF over GST control) in assay [6]. Further, the binding signal in assay [7] is 1.41 fold enrichment (6-mer frequency, TF over GST control); in assay [8], 1.32 fold enrichment (6-mer frequency, TF over GST control).
CTGATC: the binding signal was 1.52 fold enrichment (6-mer frequency, TF over GST control) in assay [1]; 1.36 fold enrichment (6-mer frequency, TF over GST control) in assay [2]; 1.42 fold enrichment (6-mer frequency, TF over GST control) in assay [3]; 1.33 fold enrichment (6-mer frequency, TF over GST control) in assay [4]; 1.35 fold enrichment (6-mer frequency, TF over GST control) in assay [5]; 1.32 fold enrichment (6-mer frequency, TF over GST control) in assay [6]. In addition, the binding signal in assay [7] is 1.36 fold enrichment (6-mer frequency, TF over GST control); in assay [8] it was 1.23 fold enrichment (6-mer frequency, TF over GST control).
Turning to AGTACA, the binding signal in assay [1] was 1.06 fold enrichment (6-mer frequency, TF over GST control); in assay [2], 1.09 fold enrichment (6-mer frequency, TF over GST control); in assay [3] it was 1.16 fold enrichment (6-mer frequency, TF over GST control); in assay [4], 1.31 fold enrichment (6-mer frequency, TF over GST control); in assay [5], 1.21 fold enrichment (6-mer frequency, TF over GST control); in assay [6] it was 1.17 fold enrichment (6-mer frequency, TF over GST control). The binding signal in assay [7] was 1.2 fold enrichment (6-mer frequency, TF over GST control); in assay [8] it was 1.24 fold enrichment (6-mer frequency, TF over GST control).
Regarding CTTACC, the binding signal in assay [1] is 1.19 fold enrichment (6-mer frequency, TF over GST control); in assay [2], 1.16 fold enrichment (6-mer frequency, TF over GST control); in assay [3] it was 1.29 fold enrichment (6-mer frequency, TF over GST control); in assay [4], 1.39 fold enrichment (6-mer frequency, TF over GST control); in assay [5], 1.29 fold enrichment (6-mer frequency, TF over GST control); in assay [6] it was 1.39 fold enrichment (6-mer frequency, TF over GST control). The binding signal in assay [7] was 1.22 fold enrichment (6-mer frequency, TF over GST control); in assay [8], 1.19 fold enrichment (6-mer frequency, TF over GST control).
Take TACTAA: the binding signal was 1.2 fold enrichment (6-mer frequency, TF over GST control) in assay [1]; 1.23 fold enrichment (6-mer frequency, TF over GST control) in assay [2]; 1.21 fold enrichment (6-mer frequency, TF over GST control) in assay [3]; 1.22 fold enrichment (6-mer frequency, TF over GST control) in assay [4]; 1.35 fold enrichment (6-mer frequency, TF over GST control) in assay [5]; 1.25 fold enrichment (6-mer frequency, TF over GST control) in assay [6]. In addition, the binding signal is 1.19 fold enrichment (6-mer frequency, TF over GST control) in assay [7] and 1.24 fold enrichment (6-mer frequency, TF over GST control) in assay [8].
Consider CTGGTC, for which the binding signal was 1.19 fold enrichment (6-mer frequency, TF over GST control) in assay [1]; 1.27 fold enrichment (6-mer frequency, TF over GST control) in assay [2]; 1.21 fold enrichment (6-mer frequency, TF over GST control) in assay [3]; 1.24 fold enrichment (6-mer frequency, TF over GST control) in assay [4]; 1.15 fold enrichment (6-mer frequency, TF over GST control) in assay [5]; 1.17 fold enrichment (6-mer frequency, TF over GST control) in assay [6]. In addition, the binding signal is 1.24 fold enrichment (6-mer frequency, TF over GST control) in assay [7] and 1.08 fold enrichment (6-mer frequency, TF over GST control) in assay [8].
With AGGAAG, the binding signal is 1.2 fold enrichment (6-mer frequency, TF over GST control) in assay [1]; 1.33 fold enrichment (6-mer frequency, TF over GST control) in assay [2]; 1.5 fold enrichment (6-mer frequency, TF over GST control) in assay [3]; 1.15 fold enrichment (6-mer frequency, TF over GST control) in assay [4]; 1.23 fold enrichment (6-mer frequency, TF over GST control) in assay [5]; 2.03 fold enrichment (6-mer frequency, TF over GST control) in assay [6]. The binding signal in assay [7] is 1.54 fold enrichment (6-mer frequency, TF over GST control); in assay [8] it was 1.71 fold enrichment (6-mer frequency, TF over GST control).
